Measurements reported in PubChem BioAssay (Tox21).
Results filed as inconclusive are left out. Entries that show only a call come without a potency. Active and inactive are the calls of the source. The call rests on the fitted dose curve; in most records, active means well fitted cell-killing curve with a large enough effect in the repeat runs; inconclusive means weak or mixed curves, or effect the other way; inactive means no such curve, though single readings can be large or run the other way.

test: qHTS assay to identify small molecule agonists of the vitamin D receptor (VDR) signaling pathway - cell viability counter screen (AID 743224); settings: VDR-bla HEK293T viability, CellTiter-Glo luminescence, 16 h; series mostly up to 62.6 µM; further: nearly all actives have a fitted effect of over 50% in size
Excerpt: U.S. Tox21 Program National Center for Advancing Translational Sciences [NCATS] NIH Chemical Genomics Center [NCGC] U.S. Environmental Protection Agency [EPA] National Institutes of Environmental Health Sciences [NIEHS] National Toxicology Program [NTP] U.S. Food and Drug Administration [FDA] Tox21 Assay Overview: The vitamin D receptor (VDR), a member of nuclear hormone receptor superfamily, plays a critical role in calcium homeostasis and bone metabolism. It is also involved in cell differentiation and growth, and thrombogenicity. […] The cytotoxicity of the Tox21 compound library against the VDR-bla cell line was tested in parallel by measuring the cell viability using CellTiter-Glo assay (Promega, Madison, WI) in the same wells.
Tox21 Assay Protocol Summary: VDR-bla cells were dispensed at 2,000 cells/6 uL/well into black wall/clear-bottom 1536-well plates using a Multidrop Combi (Thermo Fisher Scientific, Waltham, MA) dispenser. After the assay plates were incubated at a 37C and 5% CO2 for 4 h, 23 nL of compounds dissolved in DMSO, positive controls or DMSO only was transferred to the assay plate by a Pintool station (Kalypsys, San Diego, CA). The plates were incubated at 37C and 5% CO2 for 16 h. After 1 uL of LiveBLAzerTM B/G FRET substrate was added using a Bioraptr Flying Reagent Dispenser (FRD) workstation (Beckman Coulter, Indianapolis, IN, USA), the plates were incubated at room temperature for 2 h, and fluorescence intensity was measured by an Envision plate reader (PerkinElmer, Shelton, CT). For cell viability readout that measures cytotoxicity, 3 ul/well of CellTiter-Glo reagent was added into the assay plates using a FRD. After 30 min incubation at room temperature, the luminescence intensity in the plates was measured using a ViewLux (PerkinElmer) plate reader.
Potency means the concentration at half of the fitted maximal effect.

| SMILES | Potency | activity change, negative = cytotoxicity |
| --- | --- | --- |
| c1cc(CCCc2ccncc2)ccn1 | inactive |  |
| O=C1OC(CN2CCOCC2)CN1/N=C/c1ccc([N+](=O)[O-])o1 (stereo not given) | inactive |  |
| CN1CCC(=C2c3ccccc3Sc3ccccc32)CC1 | inactive |  |
| C[C@@H]1C[C@H]2O[C@@]3(O[C@@H]2C(C)(C)O)[C@H](O)[C@@]2(C)[C@@H]4CC[C@H]5C(C)(C)[C@@H](O[C@@H]6OC[C@@H](O)[C@H](O)[C@H]6O)CC[C@@]56C[C@@]46CC[C@]2(C)[C@@H]13 | inactive |  |
| CCOC(=O)C(=O)CCc1ccccc1 | inactive |  |
| C=C(C)C(=O)OCC | inactive |  |
| COc1cc2nc(N3CCN(C(=O)C4COc5ccccc5O4)CC3)nc(N)c2cc1OC (stereo not given) | inactive |  |
| Cc1oc(-c2ccccc2)nc1CCOc1cccc2c1ccn2CCC(=O)O | inactive |  |
| CCOCC(O)COc1ccc(NC(=O)CC[S+](C)C)cc1 (stereo not given) | inactive |  |
| COc1ccc(C(=O)N2CCN(CC(=O)N3CCOCC3)CC2)cc1 | inactive |  |
| O=C(NCC1CN(c2ccc(N3CCOCC3=O)cc2)C(=O)O1)c1ccc(Cl)s1 (stereo not given) | inactive |  |
| CCN(CC)CCNc1ccc(CNC=O)c2sc3ccc(OC)cc3c(=O)c12 | 54.9 µM (active) |  |
| Cc1ccc(C(=O)Oc2ccc(C(O)CNC(C)(C)C)cc2OC(=O)c2ccc(C)cc2)cc1 (stereo not given) | inactive |  |
| CC(COCCO)OCCO (stereo not given) | inactive |  |
| COc1cc(Cl)c(OC)cc1N | inactive |  |
| COC(C)(C)CCO | inactive |  |
| Nc1ncn([C@H]2C[C@H](O)[C@@H](CO)O2)c(=O)n1 | inactive |  |
| CCOc1ccc(N)c([N+](=O)[O-])c1 | inactive |  |
| CCCCC(=O)OCC(=O)[C@H]1[C@H](C)C[C@H]2[C@@H]3C[C@H](F)C4=CC(=O)C=C[C@]4(C)[C@@]3(F)[C@@H](O)C[C@@]21C | inactive |  |
| OCc1cc(C(O)CNCCCCCCOCCCCc2ccccc2)ccc1O (stereo not given) | inactive |  |

| SMILES | Potency | activity change, negative = cytotoxicity |
| --- | --- | --- |
| c1ccc(-c2ccccn2)nc1 | inactive |  |
| CN1C[C@H]2c3ccccc3Oc3ccc(Cl)cc3[C@@H]2C1 | inactive |  |
| Nc1cccc(S(=O)(=O)c2cccc(N)c2)c1 | inactive |  |
| Cc1ccc(N=Nc2c(O)c(C(=O)O)cc3ccccc23)c(S(=O)(=O)O)c1 | inactive |  |
| CN(C)c1ccc(/C=C/c2ccc([N+](=O)[O-])cc2)cc1 |  | -5.5% [at 5.95 µM] (inactive) |
| CCCCC | inactive |  |
| Cc1cc(C(=O)O)ccc1[N+](=O)[O-] | inactive |  |
| CCOC(=O)COC(=O)c1cc(Oc2ccc(C(F)(F)F)cc2Cl)ccc1[N+](=O)[O-] | inactive |  |
| CCc1c(C(=O)NN2CCCCC2)nn(-c2ccc(Cl)cc2Cl)c1-c1ccc(Br)cc1 | 19.5 µM (active) |  |
| Cc1c(N)cccc1[N+](=O)[O-] | inactive |  |
| O=C(Cl)c1cc(C(=O)Cl)cc(C(=O)Cl)c1 | inactive |  |
| O=C(O)CNCC(=O)O |  | -6.84% [at 5.95 µM] (inactive) |
| CN(C)c1ccc(C(c2ccccc2)c2ccc(N(C)C)cc2)cc1 | inactive |  |
| C1CCCNCCC1 | inactive |  |
| C[C@@H]1C[C@H]2[C@@H]3CCC4=CC(=O)C=C[C@]4(C)[C@@]3(F)[C@@H](O)C[C@]2(C)[C@@]1(O)C(=O)COC(=O)c1ccncc1 | inactive |  |
| CC(C)(CO)[N+](=O)[O-] | inactive |  |
| NCCCN1CCOCC1 | inactive |  |
| OC(C#CCN1CCCC1)(c1ccccc1)c1ccccc1 | inactive |  |
| COC(=O)C1=C(C)NC(COC(N)=O)=C(C(=O)OC(C)C)C1c1cccc(Cl)c1Cl (stereo not given) | inactive |  |
| O=C(O)c1ccco1 | inactive |  |
